In all, about 69,000 compounds went through this assay and about 420 (0.61%) showed an effect of 50% or more. The sample holds strong results, similar compounds and a random draw of the others, so the mix is not that of the screen.

The experiment has as its target T1, Histidine--tRNA ligase (Leishmania infantum) (UniProt A4I591).
T1 sequence (whole entry): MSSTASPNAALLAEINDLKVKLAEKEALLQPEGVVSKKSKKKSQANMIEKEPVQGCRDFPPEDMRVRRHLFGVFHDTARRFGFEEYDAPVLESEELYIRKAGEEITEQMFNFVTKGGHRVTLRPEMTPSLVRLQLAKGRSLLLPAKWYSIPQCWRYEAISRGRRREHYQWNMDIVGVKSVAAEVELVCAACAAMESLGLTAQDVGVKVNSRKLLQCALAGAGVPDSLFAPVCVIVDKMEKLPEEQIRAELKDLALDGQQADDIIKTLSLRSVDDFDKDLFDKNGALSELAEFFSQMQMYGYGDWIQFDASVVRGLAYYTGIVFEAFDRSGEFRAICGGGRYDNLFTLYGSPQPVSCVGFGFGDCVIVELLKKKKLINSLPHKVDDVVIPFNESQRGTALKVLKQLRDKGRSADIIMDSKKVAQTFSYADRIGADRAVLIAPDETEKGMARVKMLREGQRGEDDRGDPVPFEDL
Briefly: Leishmania infantum Histidine tRNA synthetase (LdHisRS). The experiment is classed as functional. The arrangement: scale not given: in the data most compounds retested in dose-response had high values. The conditions noted are these: 30 µM.
Turning to `CCN1C(=O)CO[C@@H]2CN(C(=O)C3CCOCC3)C[C@H]21`, the Percent Effect worked out at 20.6%.
`FC(F)(F)c1cccc(C2(CNCc3cc[nH]c3)CCOCC2)c1`: the Percent Effect amounted to 12.7%.
Regarding `Cn1cc(NC(=O)c2ccccn2)cc(Br)c1=O`, the Percent Effect amounted to 15.4%.
`COc1ccc(CN2C[C@@H]3COC[C@@H](N4CCN(C)CC4)[C@@H]3C2)cc1`: the Percent Effect was 17%.
For `CCc1cc(N2CCC(F)(F)CC2)n2nc(C)c(C)c2n1`, the Percent Effect was found to be 61.7%.
As for `Cn1nc2c(cc1=O)CN(CC(=O)Nc1nncs1)CC2`, the Percent Effect turned out to be 6.06%.
Consider `CCn1nc2c(cc1=O)CN(Cc1nc3ccccc3c(=O)[nH]1)CC2`, for which the Percent Effect is 25%.
The result for `Cc1cc(C)n(CCCn2cncc2-c2ccc3c(c2)CC(C)N3C)n1` (stereo unspecified) reads 64.4%; that for `COc1ccc(-n2c(CO)nc3ccccc32)cc1CO`, 34.3%; that for `c1cnc(N2CCO[C@H]3CN(Cc4csnn4)C[C@H]32)cn1`, 26.3%.
`COc1ccccc1S(=O)(=O)N1CCN(C)[C@@H]2CS(=O)(=O)C[C@@H]21`: the Percent Effect was found to be -6.67%.
For `Cn1nc2c(cc1=O)CN(CC(=O)Nc1cc(C(C)(C)C)no1)CC2`, the Percent Effect was found to be 112%.
With `Cc1cccc(CN2C[C@@H]3CN(C(=O)c4ccsc4)C[C@@H]3C2=O)n1`, the Percent Effect was found to be 28.6%.
The result for `O=C([C@H]1COC[C@H]2CN(c3ncc(F)cn3)C[C@H]21)N1CCOCC1` reads 1.71%.
For the molecule `COc1ccc(CC(=O)N(C)c2cccnc2N(C)C)c(Cl)c1`, the Percent Effect is 57.1%.
To `O=C(O)C1c2nc[nH]c2CCN1CC(c1ccccc1)c1ccccc1` (stereo unspecified) belongs 107%; to `COCc1nc(CNc2cccc(-c3nc(C)c(C)o3)c2)cs1`, 0%; to `COc1ccccc1C1(CNCc2ccc([S+](C)[O-])cc2)CC1` (stereo unspecified), 12.1%.
Take `CCC(=O)Nc1cc(Br)cnc1OCC(F)(F)F`: the Percent Effect was found to be 14%.
`Cc1ccc(S(=O)(=O)Nc2ccc(=O)n(C)c2)cc1`: the Percent Effect worked out at 77.5%.
For `CS(=O)(=O)CCOCCNc1ccc(Br)cn1`, the Percent Effect stood at 16.9%.
Consider `Cn1nc2c(cc1=O)CN(Cc1nc3ccccc3c(=O)[nH]1)CC2`, for which the Percent Effect was found to be 24.7%.
Turning to `Cc1cccc(C(=O)N2C[C@@H]3OCCN(CCN4CCCC4)[C@@H]3C2)n1`, the Percent Effect was 16%.
For the molecule `O=C1N(Cc2ccccn2)C[C@H]2CN(S(=O)(=O)c3ccccc3)CCN12`, the Percent Effect turned out to be 24.3%.
Take `O=C(CS(=O)(=O)Cc1csc(-c2ccc(F)cc2)n1)NCC1CC1`: the Percent Effect is 48.2%.
Take `CSCC(C)NS(=O)(=O)c1ccc(C)c(N(C)C)c1` (stereo unspecified): the Percent Effect is 19.3%.
For the molecule `CCCn1nc2c(cc1=O)CN(CC(=O)Nc1ccncc1)CC2`, the Percent Effect was 25%.
`Cc1[nH]nc(CCC(=O)N2C[C@H]3CC[C@@H]2CN(C(=O)N(C)C)C3)c1C`: the Percent Effect was found to be 13.9%.
To `Cc1nc(CN2CCO[C@H]3[C@H](OCC(=O)N(C)C)CC[C@@H]32)cs1` belongs -9.73%; to `CCCn1cc(Cl)c(C(=O)N2C[C@H]3C[C@H](OC)C[C@H]3C2)n1`, 8.63%; to `CN(C)c1nc2c(c(N3CCc4ccccc4C3)n1)CCNC2`, 58.6%.
For `COCCN1CCC2(CC1)CN(CCn1cccn1)C(=O)CO2`, the Percent Effect came out at 16.2%.
Turning to `Cc1cc(CNc2ccc(C(F)(F)F)cc2)no1`, the Percent Effect is 17%.
With `CCN1C[C@H]2C3(CCN(S(C)(=O)=O)CC3)CC[C@@]2(C(=O)N(C)C)C1`, the Percent Effect stood at 12%.
As for `Cc1cccc(CN2C[C@@H]3CN(C(=O)c4ccnnc4)C[C@@H]3C2=O)c1`, the Percent Effect amounted to 28.6%.
In the case of `CCC1=NOC(CNCc2cnc(-c3ccccc3C)s2)C1` (stereo unspecified), the Percent Effect came to 61.7%.
Take `COCC(=O)N[C@H]1C[C@H]2C(=O)NC[C@@H](CCC(=O)NC3CC3)N2C1`: the Percent Effect worked out at 5.56%.
The result for `Nc1cc(N2CCCC(COc3ccc(F)cc3)C2)nc(N)n1` (stereo unspecified) reads 24.1%; that for `Cc1noc([C@H]2COC[C@H]3CN(C(=O)Cc4ccc(F)cc4)C[C@H]32)n1`, 9.62%; that for `N#Cc1cccc(CN2CC[C@@H]3CN(c4ncccn4)CCO[C@@H]3C2)c1`, -0.901%.
`COc1cc(F)c(S(=O)(=O)Nc2cnc(O)cc2C)cc1OC`: the Percent Effect was found to be 97.6%.
On to `Cn1cc(C(=O)N[C@H]2CN(Cc3nccs3)[C@@H]3CCCO[C@H]23)cn1`, for which the Percent Effect turned out to be 28.6%.
With `CC(C)CN1C[C@H]2CCN(C(=O)C3CCCO3)CC[C@H]2S1(=O)=O` (stereo partly specified), the Percent Effect was 13.8%.
For `O=C(CCc1n[nH]c2c1CCCC2)N1C[C@@H]2CC[C@H](C1)N(CC1CC1)C2`, the Percent Effect came to 56.5%.
Turning to `COc1cccc(N2CCN(Cc3cccc(CCN)c3)CC2=O)c1`, the Percent Effect is 60.7%.
`Cc1cc(=O)n(CC(=O)Nc2ccc(Cl)cc2)nc1C`: the Percent Effect was 7.2%.
On to `Cc1ccc(C(=O)N2C[C@H]3CCC[C@@]3(COc3ccccn3)C2)nc1`, for which the Percent Effect worked out at 16.4%.
Take `O=C(O)C1c2nc[nH]c2CCN1Cc1ccc(-c2ccccc2)s1` (stereo unspecified): the Percent Effect turned out to be 28.8%.
Turning to `O=C1CC[C@H](C(=O)Nc2cnn(-c3ccccc3Br)c2)N1`, the Percent Effect is 7.32%.
Regarding `CS(=O)(=O)N1C[C@H]2CCCN(Cc3cccs3)[C@H]2C1`, the Percent Effect was found to be 5.26%.
Regarding `CCn1nc2c(cc1=O)CN(Cc1nc(-c3cccs3)no1)CC2`, the Percent Effect amounted to 25.9%.
Take `Cc1nc(C(=O)N2CCN(C(=O)C3CCC3)[C@@H]3CS(=O)(=O)C[C@@H]32)cs1`: the Percent Effect came out at 2.67%.
Consider `CC1CCN(S(=O)(=O)c2cccn(CC(=O)N3CCOCC3)c2=O)CC1`, for which the Percent Effect was -7.77%.
As to `Cc1nnc(N2CCc3cncnc3C2)c(C#N)c1C`, the Percent Effect worked out at 65.3%.
As to `CCc1ccc2c(C3CN(S(C)(=O)=O)C3)ncn2c1`, the Percent Effect was determined as 12.6%.
`COC[C@@]12CCO[C@@H]1CCN(Cc1ccc(C)s1)C2`: the Percent Effect is -2%.
Consider `CCS(=O)(=O)N1CC[C@@H]2[C@@H](CCC(=O)N2CCc2ccccc2)C1`, for which the Percent Effect worked out at 9.38%.
To `CN(C(=O)c1ccccn1)c1nnc(C2CCOC2)s1` (stereo unspecified) belongs 5.59%; to `Cc1cccc(CN2C(=O)CC[C@@H]3[C@H]2CCN3Cc2ccc(C)s2)n1`, 8.03%; to `Cn1cc(CN2CC[C@@H]3[C@H]2CCC(=O)N3c2ccccc2)cn1`, 5.56%.
On to `COc1cc(CNc2cnn(C)c2)cc2c1OCCO2`, for which the Percent Effect was 53.6%.
The result for `COc1ccc(CN2C[C@@H]3COC[C@H](N4CCN(C)CC4)[C@@H]3C2)cc1` reads 1%; that for `Cc1nc(-c2cc(Cl)c3c(c2)CC(CN)O3)c[nH]1` (stereo unspecified), 40.5%; that for `Cc1ccc(-c2nc(CN3CCc4nn(C)c(=O)cc4C3)co2)cc1`, 107%.
In the case of `O=C(c1ccco1)N1CCO[C@@H]2CN(c3ccccc3)CC[C@@H]2C1`, the Percent Effect worked out at 32%.
Take `COc1ccc2c(c1)CC(NCc1cccc(NC(C)=O)c1)CC2` (stereo unspecified): the Percent Effect is 43.6%.
As for `COCCOc1ncccc1NCc1nc2ccccc2n1C`, the Percent Effect turned out to be 15.7%.
On to `Cc1cc(CC(C)Nc2nc(-c3cccnc3)nc3c2CNC3)[nH]n1` (stereo unspecified), for which the Percent Effect worked out at 22.9%.
With `Cc1cnccc1-c1cnn(CCNC(=O)c2ccccn2)c1C1CC1`, the Percent Effect was determined as 4.25%.
As to `COCC(=O)N1CC[C@H]2C[C@@H](c3nnc(C4CC4)o3)O[C@@H]2C1`, the Percent Effect amounted to 18.9%.
The result for `CN(CCN1CCOCC1)C(=O)CCCc1ccccc1` reads 11.4%.

For the origin of these results see ChEMBL document CHEMBL3988442, “University of Dundee, Small-Polar-MMV Screening Library” (2021).
